# Compound activity as filed in PubChem.
# Autofluor counter: counter-screen for toxin protease inhibitors: compound fluorescence. 360,000 compounds, 3.1% hits. compound autofluorescence counterscreen, microsphere flow cytometry; hits give high values. AID 624483. fluorescence intensity (concentration not given with the values); in the data active = fluorescence intensity above about 16000; inconclusive = no clear call, values can overlap the other calls
# MazEF act: activators of E. coli MazEF toxin-antitoxin RNase, primary screen, biochemical, fluorescence, uHTS; Endoribonuclease toxin MazF (Escherichia coli (strain K12)), P0AE70; FAM/BHQ RNA-DNA oligo cleavage fluorescence, 5 h; activation, % at 20 µM; 350,000 compounds, 0.32% hits; in the data active = activation above about 50%
# BoNT-F LC inh: BoNT/F light chain protease inhibitors, primary screen, biochemical, flow cytometry, MLPCN library. Botulinum neurotoxin type F light chain protease (Clostridium botulinum). Multiplex microsphere protease cleavage assay. inhibition, % at 10 µM. 360,000 compounds, 0.22% hits; in the data active = inhibition above about 35%, passing the limit was not always enough; inconclusive = no clear call, values can overlap the other calls; note: plate controls were buffer without enzyme for full effect and enzyme alone for no effect
# Anthrax LF inh2: Bacillus anthracis LF protease inhibitors, primary screen, biochemical, multiplex microsphere, MLPCN library; 360,000 compounds, 0.12% hits; AID 588501, 2011; multiplex microsphere protease cleavage assay; Lethal factor (Bacillus anthracis), P15917; inhibition, % at 10 µM; note: plate controls were buffer without enzyme for full effect and enzyme alone for no effect
# BoNT A protease: BoNT/A light chain protease inhibitors, primary screen, biochemical, flow cytometry, MLPCN library; multiplex microsphere protease substrate cleavage; inhibition, % at 10 µM; 360,000 compounds, 0.17% hits; AID 588499, 2011; note: plate controls were buffer without enzyme for full effect and enzyme alone for no effect
# * hit, by the source's call; i = inactive; ? = inconclusive; . = not tested or not shown; + = active, no number. Only some compounds are listed: those with a hit (about 3.6% of all), similar ones and a draw of the others. Cut-off read from the data, not from the text of the source, unless noted: active = inhibition above about 30%; inconclusive = no clear call, values can overlap the other calls; inactive = below that.
SMILES,Autofluor counter,MazEF act,BoNT-F LC inh,Anthrax LF inh2,BoNT A protease
COc1cc2c(cc1OC)CN(C(=O)C1(c3ccccc3)CC1)CC2,19639*,-4.4,2.9,-0.1,?
CCOC(=O)c1cccnc1SCC(=O)N(C)c1ccccc1,22147*,0.2,0.1,3.3,1.4
CCC(C)(C(=O)NC1CCCC1)N(Cc1ccco1)C(=O)c1ccc2c(c1)OCO2 (stereo not given),17659*,-9.4,-1.2,-4.1,-2.4
Cc1sc(-n2c(C)cc(/C=N/n3cnnc3)c2C)c(C#N)c1C,22786*,0.0,-4.5,-6.3,-1.6
Cc1cc(NC(=O)CCCC(=O)N(CC(=O)NCCc2ccccc2)Cc2ccc(F)cc2)no1,20415*,-4.7,-4.0,-4.8,-2.8
COc1ccc(NC(=O)C(C)N2c3cccc4cccc(c34)S2(=O)=O)cc1 (stereo not given),22225*,-8.7,-0.6,-1.2,2.4
CCOC(=O)c1ccc(CSc2ncn[nH]2)o1,4397,3.7,-6.7,-11.4,-0.4
Cc1ccc(OCCNC(=O)C2CC(=O)N(Cc3ccccc3)C2)cc1 (stereo not given),3046,0.9,-2.8,-6.3,0.1
N#C/C(=C\c1cn(Cc2ccc(C#N)cc2)c2ccccc12)C(=O)NCc1cccs1,2432,55.0*,-2.0,-3.2,-0.9
O=C(CN1C(=O)COc2ccccc21)N1CCc2ccccc21,3695,-2.0,20.4,3.7,0.2
Cc1ccc(NC(=O)C2CCN(C(=O)NC3CCCCC3)CC2)cc1Cl,3829,0.3,-5.8,-3.5,-0.4
COc1ccc(OC)c(-c2c3cc(O)c(=O)cc-3oc3cc(O)c(O)cc23)c1,2528,+,-56.8,-2.2,-3.1
CCN(CC)CCN1C(=O)c2ccccc2NC1c1ccc(C)cc1 (stereo not given),23099*,7.5,2.4,-3.5,?
CN(Cc1ccccc1)C(=O)CN1C(=O)c2ccccc2C1=O,3400,-3.8,-2.7,26.3,-2.8
COc1ccc(/C=N/OCc2nc3c4c(ncn3n2)Oc2ccc3ccccc3c2C4c2ccccc2)cc1 (stereo not given),23152*,-29.5,0.4,-0.8,1.2
COc1cccc(OC)c1OCC(O)CN1CCN(c2ccccc2)CC1 (stereo not given),4394,0.0,-12.2,-0.7,-0.5
Cc1ccc(C(c2nc3ccccc3[nH]2)n2c(-c3ccccc3)nc3ccccc32)cc1 (stereo not given),5351,.,-9.4,5.5,0.2
COC(=O)c1ccc(CSc2ccccc2NC(=S)Nc2cccc(SC)c2)o1,3482,-3.7,-2.0,-0.3,-0.5
CCCCC(=O)Nc1ccc(C(=O)Nc2ccc(OC)cc2[N+](=O)[O-])cc1,2096,742.7*,-1.0,-2.4,0.1
COc1ccc(C(=O)Nc2ccc3oc(-c4cccc(F)c4)nc3c2)cc1OC,4315,0.6,4.3,-8.6,-0.2
COc1ccc(C(=O)CC(=O)Nc2ccc([N+](=O)[O-])cc2)cc1,3498,-21.4,-18.7,8.9,-1.1
Cc1ccc(N(CN2CCCC2=O)C(=O)c2ccc(OC(C)C)cc2)cc1,19242*,7.5,0.9,-1.5,?
CCOC(=O)C1CCN(C(=O)c2cccnc2Cl)CC1,20039*,8.4,-0.9,-1.5,-0.1
Cc1ccc(S(=O)(=O)NCCNC(=O)c2ccccc2)cc1,2348,-5.5,-8.1,-2.8,-0.3
COc1ccc(CCNC(=O)C(=O)c2cn(CC(=O)N3CCCC3)c3ccccc23)cc1OC,3680,2.6,-0.1,-2.5,-0.2
SMILES,Autofluor counter,MazEF act,BoNT-F LC inh,Anthrax LF inh2,BoNT A protease
COc1cccc(Nc2nc(C(N)CCc3ccccc3)cs2)n1 (stereo not given),2722,.,-16.7,-10.8,-0.2
Nc1cccc(-c2cn(-c3cc4cc(C#CC5(O)CCCCC5)ccc4oc3=O)nn2)c1,3582,5.8,0.9,-9.4,0.3
Cc1c(C(=O)Nc2ccccc2)sc2nc(-c3ccccc3)cn12,23471*,-12.7,-1.2,-1.5,-1.2
COc1ccc(N2CCN(C(c3cccs3)C(C)NS(=O)(=O)c3ccccc3)CC2)cc1 (stereo not given),16688*,5.0,-7.4,-10.6,-2.4
Cc1nc2ccccc2c(=O)n1/N=C/c1ccc(C(C)C)cc1,3899,-5.7,-1.7,-7.4,-1.4
CCOc1cc2c(c3c1C(c1ccccc1)N(S(=O)(=O)c1ccc(C)cc1)C3)C(=O)C=CC2=O (stereo not given),5053,.,-2.6,-4.5,2.5
Cc1cc(C)cc(NC(=O)c2cc3c(=O)n4ccccc4nc3s2)c1,2931,69.5*,4.5,-0.4,-0.4
CC(C)[C@H]1COCCS(=O)(=O)N1Cc1ccccc1-c1ccc(C(C)(C)C)cc1,3388,1.3,-1.9,-6.9,-0.1
COn1c(SCc2cccc(Cl)c2)nc2ccccc2c1=O,17254*,-1.2,-9.7,-2.0,-2.5
O=C(c1cccs1)N1CCN(C2CCN(Cc3ccccc3)CC2)CC1,3609,3.8,5.3,2.9,0.1
O=[N+]([O-])c1ccc(NC2CCN(Cc3ccccc3)CC2)c2ccncc12,5331,58.1*,1.9,3.7,5.3
O=C1CC(=C2c3ccccc3-c3ccccc32)C(=O)N1CCN1CCN(c2ccccc2)CC1,19425*,-4.9,-0.2,-3.4,1.8
COc1ccc(OC)c2c(N3CC(C)OC(C)C3)cc(C(F)(F)F)nc12 (stereo not given),6433,-0.4,-7.8,-6.0,-0.6
O=C(Nc1ccc2c(c1)OCO2)c1cnc2n(c1=O)CCS2,22821*,-4.8,-5.8,-6.1,0.6
CS(=O)(=O)Nc1ccc(C(=O)NC2CCCC2)cc1,20262*,2.9,-1.0,-2.0,-0.3
COCCCn1c(=O)/c(=C/c2ccccc2OC(F)F)s/c1=C(\C#N)C(=O)NCCOC,3123,71.8*,5.7,-16.7,0.2
COc1cc(NC(=O)N[C@H](C(=O)O)C(C)C)cc(OC)c1,21545*,-3.5,4.5,1.2,1.9
O=C(N/N=C\c1ccc(F)cc1)c1cc(OCC(F)(F)F)ccc1OCC(F)(F)F,4600,-1.3,-3.8,-8.5,-0.6
Cc1ccc(Cn2ccc(NC(=O)c3cc(-c4ccc5c(c4)OCO5)on3)n2)cc1,10162,1.1,1.9,3.4,-0.2
C=C(C)CSc1nnc([C@@H](N)Cc2c[nH]c3ccccc23)o1,19997*,-3.5,-5.5,-2.4,?
Cc1cc2ccccc2c(=O)n1CC(=O)NCC(=O)N1CCN(c2ccccc2)CC1,23551*,2.8,-4.6,-2.8,-2.7
O=C(CN1CCC(NC(=O)c2ccccc2)CC1)NCc1ccccc1F,15747,4.0,0.4,-3.1,2.2
COc1ccc(CNC(=O)c2cc(-c3ccc(OC)c(OC)c3)on2)cc1,11435,0.0,-0.4,0.0,1.0
CCN(CC)CCCCOc1ccccc1OC,20460*,-2.9,-0.6,-1.5,0.6
Cc1nnc(SCC(=O)Nc2ccc3c(c2)OCCO3)s1,21759*,-3.4,-5.1,-1.0,-5.4
Cc1nn(-c2ccccc2)cc1/C=N/O,5979,1.8,-1.9,-9.3,-0.4
